From PubChem BioAssay (NCI) come the findings set out here.

The structures appear in SMILES notation. The panel holds about 83,000 compounds, 20% with a hit somewhere; the sample as a whole holds those more often.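 For each line, cells grew in 96-well plates with the test compound present at a single concentration for 48 hours.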 A number with no mark means an inactive call. Active and inactive are the calls of the source. The calls were made as follows: active = growth percent below 10; inactive = the rest.

What all share (assay): NCI-60 one-dose screen, 48 h (100 = growth as untreated, 0 = no growth, -100 = all killed)
What all share (conditions): 10 µM unless noted

Assay [1] has as its system HCT-15 colon.
Assay [2] concerns HT29 colon.
The test system of assay [3] is SNB-75 CNS.
In assay [4] the test system is SNB-19 CNS.
Assay [5] has as its system U251 CNS.
In assay [6] the test system is SK-MEL-5 melanoma.
The test system of assay [7] is UACC-62 melanoma.
Assay [8] has as its system LOX IMVI melanoma.
Assay [9] concerns SK-MEL-28 melanoma.
For assay [10], the system named is SK-MEL-2 melanoma.
The subject of assay [11] is EKVX NSCLC.
The subject of assay [12] is UO-31 renal.
Assay [13] deals with TK-10 renal.
In assay [14] the test system is ACHN renal.
The subject of assay [15] is CAKI-1 renal.
Assay [16] has as its system A498 renal.
For assay [17], the system named is CCRF-CEM leukemia.
Assay [18] has as its system MOLT-4 leukemia.
Assay [19] concerns SN12C renal.
Assay [20] has as its system PC-3 prostate.

Take `Cn1cc(C(=O)c2nc(-c3c[nH]c4ccc(Br)cc34)no2)c2cc(Br)ccc21`: the growth is 56.1% in assay [1]; 44% in assay [2]; 73.7% in assay [3]; 86.2% in assay [4]; 52% in assay [5]; 83.4% in assay [6]. Further, the growth in assay [7] is 86.1%; in assay [8], 78.3%; in assay [9], 92%; in [10], 109%; in assay [11] it was 60.5%; in assay [12], 67%. The growth was 99.9% in [13]; 80.9% in assay [14]; 67.4% in assay [15]; 106% in assay [16]; 45.6% in assay [17]; 85% in assay [18].

As to `CC(C)c1ccc(NC(=O)Nc2ccc(NC(=O)c3ccccc3N)cc2)cc1`, the growth in [1] was 50.7%; in assay [2], 26.5%; in [3], 26.3%; in assay [4], 55.5%; in [5], 35.6%; in [6], 24.3%. For the same compound, the growth in assay [7] is 3% (active); in assay [8], 20.9%; in assay [9], 39.9%; in assay [10] it was 45.3%; in assay [11], 48.2%; in [19] it was 91.6%. Besides, the growth is 20.5% in [12]; 65.5% in assay [13]; 29.6% in assay [14]; 70.7% in assay [15]; 49.6% in assay [16]; 29% in assay [17]. For the same compound, the growth in assay [18] is 19.2%.

Regarding `Oc1c(I)cc(-c2nc3ccccc3s2)cc1CN(Cc1ccccn1)Cc1ccccn1`, the growth is 22% in assay [1]; 21.3% in assay [2]; 40.1% in assay [3]; 20.9% in assay [4]; 8.16% (active) in assay [5]; -78.3% (active) in [6]. Besides, the growth in assay [7] was 10.5%; in assay [8] it was 3.14% (active); in [9], 37.5%; in assay [10], 14.8%; in [11], 8.07% (active); in [19] it was 17.3%. In addition, the growth was -26.6% (active) in assay [12]; 14.5% in [13]; 8.93% (active) in assay [14]; 5.39% (active) in assay [15]; 18.1% in [16]; 7.86% (active) in assay [17]. In [18], the growth is 0.129% (active).

`CC[C@H](Nc1nc(N)nc(C)c1C#N)c1nc2cccc(NCCCCCC(=O)NO)c2c(=O)n1-c1ccccc1`: the growth was 78.7% in assay [1]; 79.2% in assay [2]; 5.55% (active) in assay [3]; 71% in assay [4]; 45.1% in assay [20]; 49.7% in assay [6]. Also, the growth in assay [7] was 15.7%; in [8] it was 66.5%; in assay [9], 45.8%; in assay [10] it was 76.1%; in [11] it was 75%; in assay [19], 46.3%. The growth in assay [12] is 30.1%; in assay [13], 33.2%; in assay [14], 51.9%; in assay [15] it was 35.9%; in [16], -29.5% (active); in [17], 43.3%. For the same compound, in [18], the growth is 30.7%.

As for `CCOC(=O)c1ccc2c(c1)c1c(C)c3ccncc3c(C)c1n2C`, the growth in [1] is 0.188% (active); in assay [2], 3.66% (active); in assay [3], 2.3% (active); in assay [4] it was 8.59% (active); in [5], 0.292% (active); in assay [7], -64.4% (active). Moreover, the growth was -19.1% (active) in assay [8]; -28.3% (active) in assay [9]; -38.2% (active) in [10]; 10.3% in assay [11]; 4.36% (active) in assay [19]; -13.4% (active) in assay [12]. Besides, the growth is 2.52% (active) in assay [13]; -22.5% (active) in assay [14]; -10.4% (active) in assay [15]; -45.6% (active) in assay [16]; 12.6% in assay [17]; 8.03% (active) in [18].

Regarding `O=C1NC(=Nc2ccc(O)cc2)S/C1=C\c1cccs1`, the growth was 20.9% in [1]; 89.7% in [2]; -12.7% (active) in assay [3]; 32.4% in [4]; 25.2% in assay [5]; 47.8% in [6]. The growth in [7] is 46.1%; in [8] it was 32.1%; in [9], 75.6%; in [10] it was 97.9%; in assay [11], 38.8%; in assay [19] it was 46.1%. The growth was 52.5% in assay [12]; 69.3% in [13]; 30.3% in assay [14]; 40.9% in assay [15]; 15.9% in assay [16]; 11.9% in [17]. Also, the growth in [18] was 23.1%.

As to `Cc1cc(C)cc(Nc2ccc([N+](=O)[O-])c(NCCN3CCOCC3)n2)c1`, the growth in [1] is 11.5%; in assay [2] it was 13.4%; in [4], 43.9%; in assay [5], 20.8%; in assay [20], 17.2%; in assay [6] it was -20.3% (active). In addition, the growth in assay [7] is 36.6%; in assay [8] it was 15.7%; in assay [9] it was 60.9%; in assay [10] it was 43.4%; in assay [11], 66%; in [19], 32.2%. The growth in assay [12] is 23.1%; in [13], 65%; in assay [14], 30.4%; in [15], 37.4%; in assay [16], -0.289% (active); in assay [17], 5.33% (active). Also, the growth in assay [18] was 10.3%.

On to `COc1cc2c(c(OC)c1OC)C(=O)N[C@@H]1[C@@H](O)[C@@H](O)[C@H](O)C[C@@H]21`, for which the growth in assay [1] was 104%; in [2], 107%; in [3] it was 102%; in assay [4], 99%; in [6], 104%; in assay [7] it was 94.1%. The growth in assay [8] was 97.7%; in [9] it was 111%; in assay [10] it was 117%; in [11], 103%; in assay [19], 104%; in assay [12], 87.1%. The growth in assay [13] was 98.5%; in assay [14], 99.7%; in [15], 94.1%; in assay [16], 112%; in assay [17], 104%; in assay [18] it was 104%.
